# Source: PubChem (National Center for Advancing Translational Sciences (NCATS))
# MCF10A rereplic: A quantitative high throughput screen for small molecules that induce DNA re-replication in MCF 10a normal breast cells. MCF 10A DNA re-replication, Hoechst nuclear intensity, 48 h. Potency, µM (titrated, usually from 46.1 µM), inactives show at the top dose activity, positive = re-replication, most hits filed as activators. actives 2.9% (n = 350,000). AID 624296, 2012; note: potency is the fitted concentration of half-maximal effect; % of control where 0% means no effect; nearly all actives have a fitted effect of over 50% in size
# BCR signal inh: qHTS Assay to Find Inhibitors of Chronic Active B-Cell Receptor Signaling. ABC-DLBCL IkBa-CBG/CBR reporter, luminescence ratio, 4 h. Potency, µM (doses to about 46.1 µM), for inactives: top-dose activity change, negative = inhibition, most hits filed as inhibitors. actives 0.05% (n = 340,000); active = well fitted inhibition curve with a large enough effect in the signal ratio, with a control signal flat, not every such curve was filed as active; inconclusive = small, poorly fitted or top-dose-only effect, or effect the other way, or a change in a side signal; the % refers to the signal ratio;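 note: potency is the fitted concentration of half-maximal effect; plate controls were basal doxycycline-induced cells for no effect and cells given 10 µM MG132 for full effect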
#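 TMD8 human ABC-DLBCL cells with doxycycline-inducible IκBα–green luciferase fusion and unfused red luciferase, in 0.5% FBS medium; compounds up to 46 uM, 4 h at 37C. Green/red luminescence ratio, filter-overlap corrected, fitted to concentration-response curves.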
# TDP1 cell CPT: qHTS for Inhibitors of human tyrosyl-DNA phosphodiesterase 1 (TDP1): qHTS in cells in presence of CPT. Potency, µM (top dose mostly 46.2 µM), for inactives: at the highest dose activity change, negative = growth inhibition, actives largely listed as inhibitors. AID 686979, 2013. actives 12% (n = 420,000). chicken DT40 Tdp1-/-;hTDP1 cells + 20 nM CPT, ATP luminescence, 48 h; note: potency is the fitted concentration of half-maximal effect; % is set by controls: 0 for no effect and ±100 for the full control effect; nearly all actives have a fitted effect of over 55% in size
#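 Chicken DT40 Tdp1-/- cells stably complemented with human TDP1 were seeded at 400 cells/well in medium containing 20 nM camptothecin, exposed to pin-transferred compounds, and grown at 37 °C for at least 48 hr. Viability was read as ATP luminescence.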
# SW480 rereplic: A quantitative high throughput screen for small molecules that induce DNA re-replication in SW480 colon adenocarcinoma cells | SW480 DNA re-replication, Hoechst DNA content imaging, 48 h | Potency, µM (doses to about 46.1 µM), inactives show top-dose re-replication activation, actives largely listed as activators | actives 1.8% (n = 340,000) | AID 624297, 2012; note: potency is the fitted concentration of half-maximal effect; % of control where 0% means no effect; nearly all actives have a fitted effect of over 55% in size
#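 Image-based read-out: total Hoechst fluorescence of nuclei (405 nm excitation, 500-530 nm emission), with hits raising the fraction of high-intensity nuclei. SW480 colon cells incubated 48 hr with compounds at 37 C.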
# IL1B secr inh: qHTS for Inhibitors of Inflammasome Signaling: IL-1-beta AlphaLISA Primary Screen | THP-1 LPS/ATP IL-1B secretion, AlphaLISA, 16 h; stronger effect = lower value | AID 743279, 2014 | activity change, % at 57.5 µM | actives 4.7% (n = 360,000); in the data active = activity change below about -50%; inconclusive = mostly about -30% to -49%; note: % is set by controls: 0 for no effect and ±100 for the full control effect
#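 THP-1 cells pretreated 1 hr with compounds (up to 57.5 uM final), then stimulated with LPS (250 ng/mL final) plus ATP (1.25 mM final); secreted IL-1B measured by AlphaLISA after 16 hr, decreased signal indicating inhibition.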
# DT40 TDP1 no CPT: qHTS for Inhibitors of human tyrosyl-DNA phosphodiesterase 1 (TDP1): qHTS in cells in absence of CPT; DT40 Tdp1-/- hTDP1 cells, no CPT, ATP luminescence, 48 h; Potency, µM (doses to about 46.2 µM), without a hit: at the top dose activity change, negative = growth inhibition, usual class: inhibitors; actives 15% (n = 420,000); note: potency is the fitted concentration of half-maximal effect; % is set by controls: 0 for no effect and ±100 for the full control effect; nearly all actives have a fitted effect of over 55% in size
#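 Camptothecin absent (DMSO only). Human TDP1-complemented DT40 knockout cells, 400 cells/well, 37 °C for minimum 48 hr; ATP measured via CellTiter-Glo, 30 min dark incubation, luminescence.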
# * hit, by the source's call; i = inactive; ? = inconclusive; · = no result given; [ ] = another dose, or the depositor's remark. Hits are enriched below; roughly 19% of the tested compounds scored in any of these assays. Unless noted, calls come from the whole dose curve; as a rule, active = well fitted curve in the direction sought with a large enough effect; inconclusive = small, poorly fitted or top-dose-only effect, or another doubt; inactive = no such curve, though single readings can be large; an effect the other way counts as inactive or inconclusive.
SMILES,MCF10A rereplic,BCR signal inh,TDP1 cell CPT,SW480 rereplic,IL1B secr inh,DT40 TDP1 no CPT
CN(C(=O)c1ccc(OC2CCN(Cc3ccccn3)CC2)cc1)C1CCCCC1,-1.6%,3.4%,?,3.0%,-6.9,-12.3%
CC(=O)c1nn(-c2cccc(Br)c2)cc1C(=O)c1ccc(Br)cc1,-154.3%[0.0737 µM],·,13µM*,?,2.8,11.6µM*
CCC1NC(=O)c2cccnc2-n2c1nc1ccc(OC)cc1c2=O (centres undefined),·,·,17.9%,·,0.0,-16.3%
CCOc1ccc(C(=O)Nc2ccc3[nH]ncc3c2)cc1,-3.2%,?,?,-0.4%,-5.7,0.4%
CCOc1ccc(CN2CCN(Cc3[nH]c4ccccc4c3C)CC2CCO)cc1 (centres undefined),?,-8.0%,?,23.1µM*,-74.3*,?
CCCCOc1ccc(C2OC34CCCCC3C(C#N)(C#N)C2(C#N)C(=N)O4)cc1 (centres undefined),?,5.4%,-7.0%,12.3%,4.3,-3.2%
CC(=O)c1ccc(OC(C)C)c(CSC(=N)N)c1,?,-16.2%,23.1µM*,-5.5%,?,?
Cc1ccc(Cl)cc1N1CCN(Cc2nc3c(c(=O)[nH]c(=O)n3C)n2CCc2ccccc2)CC1,?,?,16.4µM*,8.1%,4.2,?
CC(C)NC(=O)CSc1nc2ccccc2c(=O)n1CCCOC(C)C,7.6%,2.8%,-7.3%,-2.4%,-0.1,-19.4%
COc1ccccc1NC(=O)Nc1nc(CC(=O)NCc2ccc(F)cc2)cs1,?,?,9.2µM*,?,-11.8,16.4µM*
CCc1nc2ccccc2n2c(-c3ccccc3)c3c(=O)n(C)c(=O)n(C)c3c12,·,·,14.6µM*,·,·,20.6µM*
COc1ccccc1-c1cnc(C(O)c2ccc(Cl)cc2C)[nH]1 (centres undefined),·,·,?,·,-1.5,18.4µM*
O=C(O)c1cc([N+](=O)[O-])ccc1N1CCCCC1,2.8%,8.7%,-1.5%,7.9%,0.0,-5.8%
CN(Cc1ccon1)C(=O)c1cnn(-c2ncc3c(n2)-c2ccccc2CCC3)c1C1CC1,·,·,-2.1%[9.04 µM],·,·,?
Cc1ccc(C)c(NS(=O)(=O)c2cc3c(cc2C)n(C)c(=O)c(=O)n3C)c1,·,·,-8.9%,·,·,?
Nc1nn(-c2ccccc2Cl)cc1-c1nn[nH]n1,-0.6%,3.9%,16.9%,-28.1%,-7.9,-19.5%
OCCN1CCN(c2ncnc3sc4c(c23)CCCC4)CC1,-0.1%,-21.1%,?,-1.1%,-0.6,?
CC(=O)Nc1ccc(Nc2nnc(-c3ccc(C)c(S(=O)(=O)NCCO)c3)c3ccccc23)cc1,-0.9%,?,5.0%,1.3%,?,2.7%
O=C(O)CN1C(=O)/C(=C\c2cc([N+](=O)[O-])ccc2OCc2ccccc2Cl)SC1=S,12.5%,9.3%,-13.3%,-0.9%,-0.3,0.3%
CC(=O)c1c(C)[nH]c(C(=O)Nc2cc(C)cc(C)c2)c1C,?,?,-4.8%,-6.3%,-16.5,?
COc1ccc(OC)c(S(=O)(=O)NC2CC(=O)N(c3cccc(F)c3)C2)c1 (centres undefined),-13.1%,-11.7%,-3.6%,6.51µM*,0.0,?
CC(=O)Nc1ccc(S(=O)(=O)NC2CC(=O)N(c3ccc(C)cc3)C2)cc1 (centres undefined),-14.6%,-4.4%,14.0%,6.51µM*,-4.3,-5.6%
COCCNC(=O)c1sc2ncn(CC(=O)N3CCCCC3)c(=O)c2c1C,?,0.3%,?,?,12.2,25.9µM*
COc1cc(-c2ccc3cc(OC)c(OC)c(OC)c3c2)cc(OC)c1OC,·,·,20.6µM*,·,6.9,?
O=C(CN1CCN(c2ccccc2O)CC1)Nc1ccc([N+](=O)[O-])cc1Br,-0.6%,2.3%,?,?,5.8,23.1µM*
SMILES,MCF10A rereplic,BCR signal inh,TDP1 cell CPT,SW480 rereplic,IL1B secr inh,DT40 TDP1 no CPT
OC(CNc1nc(-c2cccnc2)nc2ccccc12)c1ccccc1 (centres undefined),21.4%,4.5%,14.6µM*,?,-65.7*,23.1µM*
CCN(CC(=O)Nc1c(F)cccc1F)C(=O)C1(c2ccccc2)CC1,-9.2%,18.7%,11.8%,-3.3%,i,11.9%
Cc1cc(O)c(C2=Nc3ccccc3SC(c3ccc(Cl)cc3)C2)c(=O)o1 (centres undefined),5.17µM*,?,5.17µM*,·,15.5,7.31µM*
COc1cccc(NC(=O)COC(=O)COc2cccc3c2OC(C)(C)C3)c1,1.8%,-11.7%,-15.5%,-15.2%,12.6,-8.6%
CC(C)c1nc2cccnc2n1C1CCN(C(=O)Cn2cccn2)CC1,·,·,-7.4%[9.04 µM],·,·,-0.6%
Cc1cc(C)n2c(NCc3ccccc3)c(-c3cc4ccccc4o3)nc2n1,·,·,16.4µM*,·,10.4,14.6µM*
CC1CCCN(c2ncnc3c2nnn3C)C1 (centres undefined),·,?,-12.7%,·,·,-16.9%
O=C(NCC(c1cccnc1)N1CCN(c2ccc(F)cc2)CC1)c1ccc(F)cc1 (centres undefined),-0.3%,2.0%,?,-7.7%,8.8,16.4µM*
COc1ccc(Cc2c(-c3ccc(C)cc3)nc3ccc(Cl)cn23)c(C)c1,·,·,23.1µM*,·,-4.1,23.1µM*
CCOc1cc2c(cc1OCC)C(CC(=O)OC)N(C(=O)Nc1cc(C)cc(C)c1)CC2 (centres undefined),·,·,-17.6%,·,·,-27.1%
Cc1ccc(C2=Nc3ccccc3N(CC(=O)NCc3ccc(F)cc3)C(=O)C2)cc1C,·,·,14.6µM*,·,·,23.1µM*
C[C@@H]1CN(C2CCN(Cc3nc(C(c4ccccc4)c4ccccc4)no3)CC2)C[C@H](C)O1,4.5%,-12.3%,-11.4%,14.0%,5.0,?
Cn1nnnc1Sc1ncnc2scc(-c3ccc([N+](=O)[O-])cc3)c12,2.59µM*,?,·,20.7%,·,·
COc1cc(-c2coc3c(C(=O)NC4CCCCC4)cccc23)ccc1O,·,·,18.4µM*,·,?,?
CC(NC(=O)c1cccs1)c1ccccc1 (centres undefined),13.3%,·,-4.4%,15.1%,-9.7,3.9%
